The values below come from PubChem BioAssay (EPA / NIEHS).

Read-out in assay [1]: ABC Transporter (ABCB1), ABCB1 (gene 5243)
Kind of assay: CLD_ABCB1_48hr: CellzDirect (CLD) Gene Expression Assay for ABC Transporter (ABCB1) at 48 hours (AID 2283695). The procedure, abridged: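 ABCB1 mRNA was measured by quantitative nuclease protection assay (chemiluminescence) 48 h after dosing. Human hepatocyte cultures from two separate donors received fresh dosing solutions daily for two days, with 0.2% DMSO as vehicle. Positive-direction fit against DMSO.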

Read-out in assay [2]: glucuronosyltransferase (UGT1A1), UGT1A1 (gene 54658)
Kind of assay: CLD_UGT1A1_24hr: CellzDirect (CLD) Gene Expression Assay for glucuronosyltransferase (UGT1A1) at 24 hours (AID 2283696). Put shortly:
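UGT1A1 transcript induction was measured by quantitative nuclease protection assay (chemiluminescence) in human hepatocyte cultures 24 h after daily fresh dosing, with 0.2% DMSO as vehicle and baseline.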

Read-out in assay [3]: Cytochrome P450 3A4 (Homo sapiens) (UniProt P08684)
Kind of assay: CLD_CYP3A4_48hr: CellzDirect (CLD) Gene Expression Assay for xenobiotic metabolism (CYP3A4) at 48 hours (AID 2283698). The procedure, abridged: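 CYP3A4 induction read by qNPA chemiluminescence after 48 h, with fresh dosing solutions on consecutive days, in cultured human hepatocytes (two donors). Vehicle 0.2% DMSO as baseline; microscopy-based cytotoxicity annotated yes/no alongside data.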

Read-out in assay [4]: xenobiotic metabolism (CYP1A2), CYP1A2 (gene 1544)
Kind of assay: CLD_CYP1A2_48hr: CellzDirect (CLD) Gene Expression Assay for xenobiotic metabolism (CYP1A2) at 48 hours (AID 2283703). Put shortly:
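Cytotoxicity was flagged yes/no from morphology, while CYP1A2 transcript induction was detected by qNPA chemiluminescence after a 48-hour exposure. Human primary hepatocyte cultures from separate donors received fresh dosing solutions daily over two days, with 0.2% DMSO as vehicle and baseline.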

Read-out in assay [5]: Broad substrate specificity ATP-binding cassette transporter ABCG2 (Homo sapiens) (UniProt Q9UNQ0)
Kind of assay: CLD_ABCG2_48hr: CellzDirect (CLD) Gene Expression Assay for ABC Transporter (ABCG2) at 48 hours (AID 2283704). The procedure, abridged:
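ABCG2 transcript measured at 48 h by quantitative nuclease protection (chemiluminescent) and fitted for increase relative to 0.2% DMSO. Hepatocyte cultures from separate donors got fresh compound daily over two days; morphology annotated cytotoxicity.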

Read-out in assay [6]: xenobiotic metabolism (CYP1A1), CYP1A1 (gene 1543)
Kind of assay: CLD_CYP1A1_48hr: CellzDirect (CLD) Gene Expression Assay for xenobiotic metabolism (CYP1A1) at 48 hours (AID 2283705). Put shortly:
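CYP1A1 transcript measured by quantitative nuclease protection (chemiluminescent) 48 h after two daily treatments of human hepatocyte cultures, versus 0.2% DMSO. Morphology-based cytotoxicity flags accompany data; two donor preparations used.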

Read-out in assay [7]: organic anion transporter (SLCO1B1), SLCO1B1 (gene 10599)
Kind of assay: CLD_SLCO1B1_48hr: CellzDirect (CLD) Gene Expression Assay for organic anion transporter (SLCO1B1) at 48 hours (AID 2283707). Put shortly:
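SLCO1B1 transcript quantified by qNPA with chemiluminescent readout after 48 h of once-daily chemical exposure. Cultured human primary hepatocytes came from two donors, with 0.2% DMSO vehicle; positive-direction fitting against DMSO, cytotoxicity flagged by morphology.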

Read-out in assay [8]: alkyl and aryl transferase (GSTA2), GSTA2 (gene 2939)
Kind of assay: CLD_GSTA2_48hr: CellzDirect (CLD) Gene Expression Assay for alkyl and aryl transferase (GSTA2) at 48 hours (AID 2283708).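 Note: active means mRNA induction above DMSO vehicle baseline.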 Put shortly: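 GSTA2 mRNA quantified by qNPA chemiluminescence in human primary hepatocyte lysates after 48 h of daily fresh chemical dosing. Increases fitted against 0.2% DMSO vehicle baseline; cytotoxicity from morphology annotated yes/no.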

Read-out in assay [9]: glucuronosyltransferase (UGT1A1), UGT1A1 (gene 54658)
Kind of assay: CLD_UGT1A1_48hr: CellzDirect (CLD) Gene Expression Assay for glucuronosyltransferase (UGT1A1) at 48 hours (AID 2283709).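 Note: actives increase expression relative to DMSO so potency refers to induction.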 Put shortly:
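Quantitative nuclease protection assay (chemiluminescent) for UGT1A1 mRNA at 48 h in human hepatocyte cultures from two donors, redosed daily with fresh solutions. Induction fitted relative to 0.2% DMSO; phase-contrast morphology annotated cytotoxicity.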

Read-out in assay [10]: sulfotransferase (SULT2A), SULT2A1 (gene 6822)
Kind of assay: CLD_SULT2A_48hr: CellzDirect (CLD) Gene Expression Assay for sulfotransferase (SULT2A) at 48 hours (AID 2283710).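 Note: hits raise SULT2A1 transcript above the 0.2% DMSO vehicle baseline.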 Put shortly: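 SULT2A1 transcript measured by qNPA chemiluminescence in human primary hepatocyte cultures after 48 h, with fresh dosing solutions on two consecutive days; gain-of-signal fitting against 0.2% DMSO vehicle; cytotoxicity annotated from phase-contrast morphology.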

Assay [11] can be described thus: Tanguay_ZF_120hpf_ActivityScore_legacy: (Legacy) Oregon State University Tanguay Lab 120 Hour Post-fertilization zebrafish Assay Score for Activity (AID 2283742). The procedure, abridged: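 Dechorionated 5D embryos, one per well, static exposure 6–120 hpf, 28C, sealed and dark; final DMSO 0.64% (vol/vol). Brightfield binary scoring of mortality plus 18 endpoints; gain-of-signal fit versus DMSO baseline.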

Read-out in assay [12]: HMG-CoA synthase (HMGCS2), HMGCS2 (gene 3158)
Kind of assay: CLD_HMGCS2_48hr: CellzDirect (CLD) Gene Expression Assay for HMG-CoA synthase (HMGCS2) at 48 hours (AID 2283711). Put shortly: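 mRNA induction read by qNPA chemiluminescence, 48 h after dosing. Cultured primary human liver cells (two donor preparations) received fresh compound daily over two days against 0.2% DMSO vehicle; morphology-based cytotoxicity noted alongside.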

The nature of assay [13]: STM_H9_OrnithineISnorm_perc: Stemina devTOX quickPredict H9 human embryonic stem cell (hESC)-based Assay for Ornithine (ORN) Metabolite Biomarker, Normalized (AID 2283712; active = hit-call score of the fitted dose curve at least 0.9, where 1 is the maximum; inactive = score below 0.9;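 note: ornithine released into spent medium during last day measured by mass spectrometry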). Put shortly: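 Ornithine secreted by H9 hESCs after 72h compound treatment (daily media/compound renewal) was quantified in final-day media by UPLC-HRMS. Values are isotope-standard-normalized, expressed relative to 0.1% DMSO, fitted in positive direction.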

Read-out in assay [14]: Cytochrome P450 2B6 (Homo sapiens) (UniProt P20813)
Kind of assay: CLD_CYP2B6_48hr: CellzDirect (CLD) Gene Expression Assay for xenobiotic metabolism (CYP2B6) at 48 hours (AID 2283699).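 Note: actives raise transcript level above DMSO so potency reflects induction.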 The procedure, abridged:
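CYP2B6 transcript induction, read by quantitative nuclease protection (S1 digestion, chemiluminescent detection) 48 h after dosing, is fitted upward against 0.2% DMSO. Cultured human liver primary cells, two donor preparations, received fresh chemical daily over multiple concentrations.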

Assay [15] in a line: CLD_ACTIN_48hr: CellzDirect (CLD) Gene Expression Assay for Baseline Control (Actin) at 48 hours (AID 2283702). Put shortly: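 Background-control actin mRNA read by qNPA chemiluminescence at 48 h. Human hepatocyte cultures from two donors received fresh multi-concentration chemical doses daily for two days; 0.2% DMSO served as vehicle baseline.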
Assay [16] can be described thus: STM_H9_OrnCyssISnorm_ratio: Stemina devTOX quickPredict H9 human embryonic stem cell (hESC)-based Assay for Ornithine (ORN):Cystine (CYSS) Ratio (AID 2283714). Put shortly: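 UPLC-HRMS of spent media: ORN/CYSS ratio of internal-standard-normalized percentages, DMSO (0.1%) baseline. Pluripotent H9 hESCs, 72h exposure, daily re-dosing with fresh media; last 24h media collected.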

The nature of assay [17]: CEETOX_H295R_MTT_cell_viability: Viability Assessment in the CeeTox HT-H295R MTT Assay (AID 2283718; active = hit-call score of the fitted dose curve at least 0.9, where 1 is the maximum; inactive = score below 0.9). Put shortly:
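Human H295R adrenal cells, prestimulated 48 h with 10 uM forskolin, were exposed 48 h to chemicals in 0.1% DMSO. Viability was measured in the same wells by MTT (0.5 mg/ml, 4 h, 37 C), absorbance 570/650 nm, as percent of controls.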

Read-out in assay [18]: sulfotransferase (SULT2A), SULT2A1 (gene 6822)
Kind of assay: CLD_SULT2A_24hr: CellzDirect (CLD) Gene Expression Assay for sulfotransferase (SULT2A) at 24 hours (AID 2283694).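 For AC50: potency for increased SULT2A1 mRNA level as induction over DMSO baseline.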 The procedure, abridged:
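mRNA is measured by qNPA: probe hybridisation, S1 nuclease digestion, chemiluminescence, in lysates from human primary hepatocytes harvested 24 h after daily dosing. Vehicle was 0.2% DMSO. Phase-contrast microscopy flagged cytotoxicity (yes/no).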

Results filed as inconclusive are left out. Active and inactive are the calls of the source. Rule for the calls, unless noted: active = hit-call score of the fitted dose curve at least 0.9, where 1 is the maximum; inconclusive = response in the unintended direction; inactive = score below 0.9.

Usually AC50 stands for the concentration at which the activity in the assay is half-maximal.

Chain of Cytochrome P450 3A4 (Homo sapiens) (P08684 whole entry, looked up): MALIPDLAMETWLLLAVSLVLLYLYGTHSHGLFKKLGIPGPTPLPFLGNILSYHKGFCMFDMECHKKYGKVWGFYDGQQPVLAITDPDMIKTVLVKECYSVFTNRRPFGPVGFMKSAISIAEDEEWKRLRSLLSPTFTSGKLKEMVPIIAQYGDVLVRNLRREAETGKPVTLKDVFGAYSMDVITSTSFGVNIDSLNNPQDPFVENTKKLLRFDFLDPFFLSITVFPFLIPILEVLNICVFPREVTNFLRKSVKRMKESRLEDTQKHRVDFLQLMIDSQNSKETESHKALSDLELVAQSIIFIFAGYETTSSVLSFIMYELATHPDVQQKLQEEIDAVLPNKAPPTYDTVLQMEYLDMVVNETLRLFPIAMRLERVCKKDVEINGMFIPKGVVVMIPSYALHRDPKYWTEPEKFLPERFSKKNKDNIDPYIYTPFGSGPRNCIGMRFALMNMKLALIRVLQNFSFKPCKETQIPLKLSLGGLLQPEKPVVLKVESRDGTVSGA
Chain of Broad substrate specificity ATP-binding cassette transporter ABCG2 (Homo sapiens) (Q9UNQ0 whole entry, looked up): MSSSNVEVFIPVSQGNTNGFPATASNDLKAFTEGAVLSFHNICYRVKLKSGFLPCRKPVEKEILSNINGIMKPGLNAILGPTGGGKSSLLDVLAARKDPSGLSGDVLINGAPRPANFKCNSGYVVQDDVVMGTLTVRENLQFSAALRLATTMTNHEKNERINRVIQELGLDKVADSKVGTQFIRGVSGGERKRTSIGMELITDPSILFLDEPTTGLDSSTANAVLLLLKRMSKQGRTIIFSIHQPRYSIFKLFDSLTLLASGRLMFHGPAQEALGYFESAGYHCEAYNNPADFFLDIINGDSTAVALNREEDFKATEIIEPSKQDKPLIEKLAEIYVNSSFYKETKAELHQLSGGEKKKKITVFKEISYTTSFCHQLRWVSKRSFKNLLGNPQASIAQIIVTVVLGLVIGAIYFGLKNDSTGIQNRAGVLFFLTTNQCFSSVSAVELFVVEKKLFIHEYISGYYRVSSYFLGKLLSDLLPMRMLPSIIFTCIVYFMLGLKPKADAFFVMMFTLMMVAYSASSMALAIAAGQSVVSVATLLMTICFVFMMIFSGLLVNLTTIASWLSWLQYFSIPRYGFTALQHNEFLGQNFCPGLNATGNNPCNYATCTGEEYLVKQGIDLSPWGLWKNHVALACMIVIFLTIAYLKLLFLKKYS

Turning to `OC(c1ccc(Cl)cc1)(c1ccc(Cl)cc1)C(Cl)(Cl)Cl`, the outcome in [1], in [2], in assay [4], in assay [5], in assay [7] and in assay [8] was inactive. Moreover, the outcome in assay [9], in assay [10] and in assay [11] was inactive. Further, the half-maximal activity concentration (AC50) in assay [3] was 11 µM (active); in assay [6], 20 µM (active).
Consider `CCOc1nc(F)cc2nc(S(=O)(=O)Nc3c(Cl)cccc3Cl)nn12`, for which the compound was classed as inactive in [2], in assay [6], in [9], in assay [10], in assay [12] and in assay [11]. Besides, the figures for the AC50 in assay [3] and in assay [13] were 3.13 µM (active) and 0.007 µM (active), respectively.
Regarding `Clc1cccc(C(Cl)(Cl)Cl)n1`, the AC50 was 3.02 µM (active) in assay [3], 1.47 µM (active) in assay [14] and 19.7 µM (active) in assay [13]. Moreover, the compound was called inactive in [15], in [4], in assay [5], in [7], in assay [8] and in assay [9]. Besides, the result in assay [10] and in [11] was inactive.
With `N#CN=C1SCCN1Cc1ccc(Cl)nc1`, the outcome in assay [2], in [5], in assay [7], in [8], in assay [9] and in [10] was inactive. In addition, the result in assay [13], in [16], in [17] and in assay [11] was inactive. Moreover, the AC50 in assay [3] was 20 µM (active).
In the case of `COc1cc(Cl)c(OC)cc1Cl`, the outcome in assay [18], in assay [3], in [5], in [7], in [8] and in assay [9] was inactive. Further, the compound was classed as inactive in [10] and in [17].
Regarding `CCN(CC)C(=O)C(C)Oc1cccc2ccccc12` (configuration not stated), the compound was classed as inactive in assay [2], in assay [7], in [8], in assay [17] and in assay [11]. Also, the AC50 in [3] is 3.72 µM (active); in assay [6], 27.9 µM (active); in assay [9] it was 3.1 µM (active); in assay [10], 33 µM (active); in [13] it was 50 µM (active); in assay [16] it was 6.66 µM (active).
Turning to `COc1ccc(-c2ccccc2)cc1NNC(=O)OC(C)C`, the values for the AC50 in [18], in [13] and in assay [16] were 33.5 µM (active), 42.1 µM (active) and 36.1 µM (active), respectively. Further, the compound was classed as inactive in assay [3], in assay [14], in assay [15], in assay [5], in assay [7] and in [8]. Moreover, the call in [9], in assay [10] and in assay [12] was inactive.
